According to PubChem BioAssay (NCATS):
“And” between values parts separate entries of the source, which are not always exact repeats. Equal values may be shown once. Records with an inconclusive call do not appear. The source made the active and inactive calls. The call rests on the fitted dose curve; in most records, active means well fitted curve in the direction sought with a large enough effect; inconclusive means small, poorly fitted or top-dose-only effect, or another doubt; inactive means no such curve, though single readings can be large; an effect the other way counts as inactive or inconclusive.

Experiments:
[1] = molecular target: Cellular tumor antigen p53 (Homo sapiens) (UniProt P04637); assay: Primary qHTS for small molecule compounds that upregulate eGFP-tagged delta133p53alpha (in N-terminal) cells. (AID 2060322); details: NCI-H358 eGFP-delta133p53alpha fluorescence, 24 h; activation: active compounds read high; further: nearly all actives have a fitted effect of over 75% in size; further: potency means the concentration at half of the fitted maximal effect;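 on activation: cells pre-induced with doxycycline then dosed without doxycycline; series mostly up to about 56 µM; 0% = DMSO vehicle and 100% = reference activator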
In short: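 NCI-H358 cells pre-induced 24 h with 10 ng/ml doxycycline for eGFP-delta133p53alpha, plated dox-free and exposed 24 h at 37C to titrated compounds. Fixed, Hoechst-stained; gated GFP peak intensity by laser scanning cytometry, normalized to DMSO (0%) and 57.5 uM 5-azacytidine (100%).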

[2] = molecular target: Aldehyde dehydrogenase, mitochondrial (Homo sapiens) (UniProt P05091); assay: qHTS for Inhibitors of the Aldehyde Dehydrogenase Family (ALDH2) Primary screen (AID 2061308);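 further: plate controls were vehicle for no effect and reference inhibitor for full effect; nearly all actives have a fitted effect of over 55% in size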
[3] = molecular target: Retinaldehyde dehydrogenase 3 (Homo sapiens) (UniProt P47895); assay: qHTS for Inhibitors of the Aldehyde Dehydrogenase Family (ALDH1A3) Primary screen (AID 2061315);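 further: plate controls were DMSO vehicle for no effect and reference inhibitor for full effect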
[4] = molecular target: Retinaldehyde dehydrogenase 3 (Homo sapiens) (UniProt P47895); assay: qHTS for Inhibitors of the Aldehyde Dehydrogenase Family (ALDH1A3) Confirmatory screens (AID 2061311); further: nearly all actives have a fitted effect of over 60% in size; further: potency means the concentration at half of the fitted maximal effect
[5] = molecular target: Aldehyde dehydrogenase 1A1 (Homo sapiens) (UniProt P00352); assay: qHTS for Inhibitors of the Aldehyde Dehydrogenase Family (ALDH1A1) Confirmatory screens (AID 2061316); further: nearly all actives have a fitted effect of over 65% in size; further: potency means the concentration at half of the fitted maximal effect
[6] = molecular target: Retinaldehyde dehydrogenase 3 (Homo sapiens) (UniProt P47895); assay: qHTS for Inhibitors of the Aldehyde Dehydrogenase Family (ALDH1A3) Validation screen (AID 2061312); further: nearly all actives have a fitted effect of over 45% in size; further: potency means the concentration at half of the fitted maximal effect
[7] = BET inhibitor-based combinations targeting novel dependencies in MECOM-rearranged (r) AML: SET-2 cell line (AID 2202231); details: SET-2 AML cells viability, CellTiter-Glo luminescence, 48 h; viability: active compounds read low, concentration not given here; further: nearly all actives have a fitted effect of over 35% in size; further: potency means the concentration at half of the fitted maximal effect;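 on viability: plate controls were DMSO treated cells for no effect and wells without cells for full effect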
In short: (§1)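 Readout: CellTiter-Glo luminescence. Exposure: 48 h, 11 concentrations, 500 cells/well. Metric: AUC and within-line Z-AUC after DMSO/empty-well normalization.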

[8] = BET inhibitor-based combinations targeting novel dependencies in MECOM-rearranged (r) AML: HNT-34 cell line (AID 2202234); further: nearly all actives have a fitted effect of over 35% in size; further: potency means the concentration at half of the fitted maximal effect
In short: (§2)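 Seeding density was 500 cells/well, and drug exposure lasted 48 hr under standard culture conditions. Read-out used CellTiter-Glo reagent with a 15 min room-temperature incubation before luminescence measurement; AUC and Z-AUC summarize the normalized responses.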

[9] = BET inhibitor-based combinations targeting novel dependencies in MECOM-rearranged (r) AML: UCSD-AML1 cell line (AID 2202235); further: nearly all actives have a fitted effect of over 40% in size; further: potency means the concentration at half of the fitted maximal effect
In short: as §2

[10] = BET inhibitor-based combinations targeting novel dependencies in MECOM-rearranged (r) AML: AML-191 cell line (AID 2202236; further: nearly all actives have a fitted effect of over 35% in size; further: potency means the concentration at half of the fitted maximal effect)
In short: as §1

[11] = BET inhibitor-based combinations targeting novel dependencies in MECOM-rearranged (r) AML: AML-194 cell line (AID 2202237; further: nearly all actives have a fitted effect of over 40% in size; further: potency means the concentration at half of the fitted maximal effect)
In short: as §1

[12] = molecular target: Cellular tumor antigen p53 (Homo sapiens) (UniProt P04637); assay: Primary qHTS for small molecule compounds that upregulate eGFP-tagged delta133p53alpha (in C-terminal) cells. (AID 2060324);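 further: 0% = DMSO wells and 100% = 57.5 µM 5-azacytidine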
In short: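 Concentration-response screen: compounds titrated onto pre-induced NCI-H358 D133p53a-eGFP cells, incubated one day, fixed with 3.5% PFA. Per-cell GFP peak intensity was gated, then normalized against intraplate controls.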

[13] = BET inhibitor-based combinations targeting novel dependencies in MECOM-rearranged (r) AML: OCI-AML3 cell line (AID 2202232); details: Potency: OCI-AML3 viability; further: nearly all actives have a fitted effect of over 35% in size; further: potency means the concentration at half of the fitted maximal effect
In short: as §1

[14] = BET inhibitor-based combinations targeting novel dependencies in MECOM-rearranged (r) AML: MV-4-11 cell line (AID 2202233); further: nearly all actives have a fitted effect of over 45% in size; further: potency means the concentration at half of the fitted maximal effect
In short: as §2

Chain of Cellular tumor antigen p53 (Homo sapiens) (P04637 whole entry, looked up): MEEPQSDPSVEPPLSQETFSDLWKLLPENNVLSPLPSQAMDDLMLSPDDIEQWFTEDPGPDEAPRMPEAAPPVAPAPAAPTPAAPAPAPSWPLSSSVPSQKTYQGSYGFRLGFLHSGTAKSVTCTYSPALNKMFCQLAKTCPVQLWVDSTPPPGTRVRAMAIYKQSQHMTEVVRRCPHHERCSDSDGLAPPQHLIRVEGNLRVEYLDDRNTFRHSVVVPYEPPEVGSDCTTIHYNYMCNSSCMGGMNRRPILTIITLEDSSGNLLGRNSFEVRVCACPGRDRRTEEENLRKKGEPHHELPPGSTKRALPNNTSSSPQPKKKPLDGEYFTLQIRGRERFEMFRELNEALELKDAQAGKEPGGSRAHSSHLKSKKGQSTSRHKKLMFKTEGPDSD

C=CC/C=C\C/C=C\CCCCCCCc1cc(O)cc(O)c1
inactive: activation [1] -9.92% | Potency [2] | Potency [3]

CC1=CC2(O)/C=C/C(C)(O)C(O)C(O)/C=C/C(=O)OC23C(=O)NC(CC(C)C)C3C1C (stereo not drawn)
inactive: activation [1] 0.763% | Potency [2] | Potency [3]

CN(C)[C@@H]1C(=O)C(C(N)=O)=C(O)[C@@]2(O)C(=O)C3=C(O)c4c(O)ccc(Cl)c4[C@@](C)(O)C3C[C@@H]12 (stereo partly drawn)
inactive: Potency [4] | Potency [5]

COc1ccc2c(c[n+](C)c3c4cc5c(cc4ccc23)OCO5)c1OC
active: Potency [4] 7.12 µM | Potency [5] 6.34 µM

FC(F)(F)c1ccc(N2CCNCC2)nc1Cl
inactive: Potency [6]

CNc1ccc2oc(C[C@H]3O[C@@]4(CC[C@H]3C)O[C@H](C(C)C(=O)c3ccc[nH]3)[C@H](C)C[C@H]4C)nc2c1C(=O)O (stereo partly drawn)
active: Potency [6] 14.1 µM

Clc1ccccc1C(c1ccccc1)(c1ccccc1)n1cccn1
inactive: activation [1] 8.55% | viability [7] 90.1% | Potency [8] | Potency [9] | Potency [10] | Potency [11]

CC[C@@H](CO)NC(=O)[C@@H]1C=C2c3cccc4c3c(cn4C)C[C@H]2N(C)C1
inactive: Potency [12]

COc1cccc2c1C(=O)c1c(O)c3c(c(O)c1C2=O)C[C@@](O)(C(=O)CO)CC3OC1CC(N2CCOC(OC)C2)C(O)C(C)O1 (stereo partly drawn)
active: Potency [1] 0.0276 µM | Potency [13] 0.0047 µM | Potency [9] 0.0047 µM | Potency [10] 0.0053 µM

C[C@]12CC[C@@H]3[C@@H](CCC4=CC(=O)CC[C@@H]43)[C@@H]1CC[C@@H]2OC(=O)CCc1ccccc1
active: Potency [14] 18.6 µM
inactive: activation [1] 7.88% | viability [7] 104% | Potency [9] | Potency [11]

O=C1CC[C@@]2(O)[C@H]3Cc4ccc(O)c5c4[C@@]2(CCN3CC2CC2)[C@H]1O5
inactive: activation [1] -5.99% and 2.51% | Potency [8] | Potency [9] | Potency [11]

CN(C)CCN(C)CCc1ccc(Cl)c(Cl)c1
inactive: activation [1] 12% | viability [7] 103% | Potency [14] | Potency [8] | Potency [9] | Potency [11]

C[C@]12CC[C@H]3[C@@H](CCC4=CC(=O)CC[C@@]43C)[C@H]1CC[C@H]2OC(=O)CCC1CCCC1
inactive: activation [1] 28.3% | viability [7] 96.4% | Potency [13] | Potency [8] | Potency [9] | Potency [10]

CN[C@@H]1Cc2cccc3[nH]c(=O)n(c23)C1
inactive: activation [1] 31.7% | Potency [13] | Potency [14] | Potency [8] | Potency [9] | Potency [10] | Potency [11]

CC1=C(O)C(=O)C=C2C1=CC=C1[C@@]2(C)CC[C@@]2(C)[C@@H]3C[C@](C)(C(=O)O)CC[C@]3(C)CC[C@]12C
active: Potency [1] 17.2 µM | Potency [7] 0.934 µM | Potency [14] 0.662 µM | Potency [9] 1.05 µM | Potency [10] 0.934 µM | Potency [11] 1.18 µM

CC(C)(C)c1cc(C=C(C#N)C#N)cc(Br)c1O
inactive: activation [1] 19.6%
active: Potency [13] 23.5 µM | Potency [14] 18.6 µM | Potency [8] 16.6 µM | Potency [9] 33.2 µM | Potency [10] 18.6 µM

C[C@](O)(COc1ccc(C#N)cc1)C(=O)Nc1ccc(C#N)c(C(F)(F)F)c1
inactive: activation [1] -20% | Potency [13] | Potency [14] | Potency [9] | Potency [11]

CCN1C[C@]2(OC(=O)c3ccccc3NC(C)=O)CC[C@H](OC)[C@@]34[C@H]5CC6[C@@H](OC)C[C@](O)(C(C[C@@H]23)[C@@H]14)[C@@]5(O)[C@@H]6OC
inactive: activation [1] 24.6% | Potency [14] | Potency [8] | Potency [9] | Potency [11]

C[C@]12CCC(=O)C(O)=C1CC[C@@H]1[C@@H]2CC[C@]2(C)C(=O)CC[C@@H]12
inactive: activation [1] 6.69% | Potency [8] | Potency [9] | Potency [10] | Potency [11]

O=c1[nH]c2ccccc2n1C1CCN(Cc2ccc(-c3[nH]c4cc5ncnc5cc4nc3-c3ccccc3)cc2)CC1
active: Potency [13] 9.34 µM | Potency [14] 14.8 µM | Potency [11] 20.9 µM
inactive: activation [1] 5.59% | viability [7] 104%

O=C(O)CCCc1ccc(N(CCCl)CCCl)cc1
active: Potency [9] 2.95 µM
inactive: activation [1] 7.53% and 20.9% | Potency [14]

CCCC[N+]1(C)[C@H]2CC(OC(=O)[C@H](CO)c3ccccc3)C[C@H]1[C@H]1O[C@H]12 (stereo partly drawn)
inactive: activation [1] -13.2% | Potency [14] | Potency [8] | Potency [9] | Potency [10] | Potency [11]

CCOC(=O)c1c(C(C#N)=CN)c2ccc(Cl)c(Cl)c2n1C
inactive: activation [1] -1.37% | viability [7] 114% | Potency [13] | Potency [9] | Potency [10] | Potency [11]
